High-throughput results as filed in PubChem.
MRP-1 activ: H69AR viability gain despite doxorubicin, primary screen, MRP-1 activator project, H69AR cells, CellTiter-Glo. viability rescue. viability increase, % at 10 µM. AID 799, 2007. 0.61% of 140,000 active;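 active = viability gain under doxorubicin at or above a set limit, the compound median plus 3 SD, cut at about 4.7% in these data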;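 note: MRP-1 overexpressing cells given doxorubicin 25 µM after compound pretreatment; 18-22 h compound pretreatment then 72 h with doxorubicin before readout; 0% = doxorubicin-only wells and 100% = vehicle-treated cells without doxorubicin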
CYP2C9 activ: human CYP2C9 activators, primary screen, biochemical, luminescence. Cytochrome P450 2C9 (Homo sapiens), P11712. recombinant CYP2C9, luciferin-H conversion; hits give high values; factor 1 = untreated enzyme, 0 = blocked. activation factor at 5 µM. 1.4% of 96,000 active. AID 1024, 2008;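 active = activation factor of 2 or more for CYP2C9 at a 5 µM dose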;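 note: 0 = sulfaphenazole-blocked wells and 1 = vehicle-only wells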
CYP2C19 act: human CYP2C19 activators, primary screen, biochemical, luminescence. Cytochrome P450 2C19 (Homo sapiens), P33261. recombinant CYP2C19, luciferin-H EGE luminescence; hits give high values; 0 = fully inhibited enzyme, 1 = untreated enzyme. activation factor at 5 µM. 96,000 tested, under 10 active. AID 1025, 2008;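 active = activation factor of at least 2 at 5 µM in the primary screen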;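 note: 0 = wells with 2.5 mM tranylcypromine and 1 = vehicle-only wells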
Target sequence (P33261 whole entry, looked up): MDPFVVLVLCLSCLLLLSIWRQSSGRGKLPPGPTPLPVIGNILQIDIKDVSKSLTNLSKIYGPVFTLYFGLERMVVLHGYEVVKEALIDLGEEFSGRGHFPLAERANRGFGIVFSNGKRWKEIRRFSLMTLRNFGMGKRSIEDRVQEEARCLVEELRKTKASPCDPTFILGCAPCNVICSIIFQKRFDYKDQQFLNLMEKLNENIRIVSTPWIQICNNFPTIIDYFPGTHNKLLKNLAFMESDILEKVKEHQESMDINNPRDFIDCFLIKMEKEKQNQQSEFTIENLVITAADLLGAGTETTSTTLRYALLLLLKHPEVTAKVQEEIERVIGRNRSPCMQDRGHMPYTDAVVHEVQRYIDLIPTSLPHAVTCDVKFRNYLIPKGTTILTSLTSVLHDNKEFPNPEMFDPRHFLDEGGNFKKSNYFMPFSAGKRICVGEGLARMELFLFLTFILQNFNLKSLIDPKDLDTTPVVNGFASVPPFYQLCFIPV
MRP resist rev: reversal of MRP1-mediated doxorubicin resistance, primary screen, H69AR cells, doxorubicin co-treatment; AID 602, 2007; H69AR cells + 2 uM doxorubicin, CellTiter-Glo, 72 h; 0.04% of 85,000 active; differential viability (reversal), % at 10 µM;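 active = viability drop by adding the cancer drug above about 55%, with treated viability meeting a 40% cutoff, limit read from the data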;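 note: viability without doxorubicin minus viability with 2 µM doxorubicin for each compound; larger differential means the compound sensitizes cells more to doxorubicin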
CYP2C19 inh: blockers of cytochrome P450 2C19 activity – biochemical, luminescence, ADME assay, primary screen. CYP2C19 Supersomes, luciferin-H EGE luminescence, 30 min. inhibition, % at 5 µM. P33261. 21% of 96,000 active. AID 778, 2007;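 active = CYP2C19 inhibition above a set limit at 5 µM in the primary screen, cut at about 50% in these data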;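 note: plate controls were negative control wells for no effect and 2.5 mM tranylcypromine positive control for full effect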
CYP2C9 inh: blockers of cytochrome P450 2C9 activity – biochemical, luminescence, ADME assay, primary screen; P11712; CYP2C9 Supersomes, luciferin-H conversion; inhibition, % at 5 µM; 20% of 96,000 active; AID 777, 2007;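 active = blocking of liver enzyme CYP2C9 beyond about 50% at 5 µM, limit read from the data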
Starred values were filed as active, the others as inactive; · = no result given. A selection: hits, their analogues and other compounds. The true share with any hit is near 21%.

SMILES | MRP-1 activ | CYP2C9 activ | CYP2C19 act | MRP resist rev | CYP2C19 inh | CYP2C9 inh
CCOc1ccc(/C=C(\C(=O)O)c2ccc(S(=O)(=O)N3CCOCC3)s2)cc1OC | 0 | · | · | · | · | ·
Cc1cc(C)cc(N(CC(=O)NC2CC3CCC2C3)S(C)(=O)=O)c1 (centres undefined) | -4 | 1.2 | 0.7 | 3 | 28 | -25
CCOc1c(Cl)cc(C(=O)Nc2ccccc2C(=O)O)cc1Cl | -2 | 0.4 | 1.1 | · | -5 | 59*
CCOC(=O)N1CCC(NC(=O)c2cc3ccccn3n2)CC1 | -1 | 0.9 | 0.9 | 4 | 6 | 10
CC(=O)OC(Cn1ccnc1)c1ccccc1 (centres undefined) | -2 | 0.8 | 0.8 | -4 | 22 | 18
Cc1ccc(CC2S/C(=C(/C#N)C(=O)NCc3ccco3)N(c3ccccc3)C2=O)cc1 (centres undefined) | 6.6* | 1 | 1.1 | -33 | -10 | 1
CN(C)/C=C(\C(=O)c1ccc(F)cc1F)c1nnnn1-c1ccccc1 | 0 | · | · | · | · | ·
Nc1nnc(SCC(=O)c2ccc3ccccc3c2)s1 | -1 | 0.6 | 0.2 | 8 | 78* | 38
CSc1ccc(/C=C/C(=O)c2ccc(O)cc2)cc1 | -7 | · | · | · | · | ·
O=C(COC(=O)c1ccccc1OCc1ccccc1Cl)NC1CC1 | -2 | 0.5 | 0.5 | 17 | 53* | 45
O=C(CSc1nccc(=O)[nH]1)Nc1ccc(Br)c(Cl)c1 | -2 | 0.2 | 0.7 | 14 | 34 | 79*
CCOC(=O)Cn1nc(-c2ccccc2)c2cnc3ccc(C)cc3c21 | -3 | · | · | · | · | ·
COC(=O)c1ccccc1NC(NC(=O)c1ccco1)C(=O)c1ccc(C)cc1 (centres undefined) | 0 | 0.4 | 0.8 | -11 | 18 | 58*
Cc1ccccc1COc1ccc(/C(O)=C2/C(=O)C(=O)N(CCCn3ccnc3)C2c2ccco2)cc1 (centres undefined) | · | 0 | 0.2 | -13 | 75* | 95*
O=C(NCc1cccs1)Nc1ccc(Cl)cc1 | -3 | · | · | 17 | · | ·
Cc1cccc(NC(=O)CSc2nc3ccccc3o2)c1 | 0 | 1.1 | 0.3 | · | 69* | -15
CCOc1ccccc1NC(=O)CCC(=O)Nc1ccccc1OCC | -1 | 2.7* | 0.5 | 17 | 47 | -166
CCOC(=O)NC(Nc1cc(C)ccn1)(C(F)(F)F)C(F)(F)F | -1 | 0.8 | 0.5 | 19 | 54* | 20
N#Cc1nc(COc2ccccc2)oc1N1CCCCCC1 | 6.3* | 0.8 | 0.9 | 5 | 15 | 23
CCOC(=O)Cc1csc(NS(=O)(=O)c2ccc3ccccc3c2)n1 | -1 | · | · | · | · | ·
CS(=O)(=O)N1CCN(c2ccccc2NC(=O)CSc2ccc(Cl)cc2)CC1 | -4 | 0.1 | 0.2 | 9 | 78* | 87*
CCc1cc2c(N3CCCCC3)ncnc2s1 | -2 | 0.3 | 0.1 | -13 | 87* | 65*
O=C(NC1CCCCCC1)c1cc(S(=O)(=O)N2CCOCC2)ccc1N1CCCCC1 | -3 | 0.9 | 1 | 6 | 3 | 5
Cc1ccccc1NC(=O)Cc1cn(C)c2ccccc12 | -4 | 3* | 0.6 | 2 | 45 | -196
CCN(CC)S(=O)(=O)c1ccc(NS(=O)(=O)CC23CCC(CC2=O)C3(C)C)cc1 (centres undefined) | -3 | · | · | · | · | ·
SMILES | MRP-1 activ | CYP2C9 activ | CYP2C19 act | MRP resist rev | CYP2C19 inh | CYP2C9 inh
COC(=O)c1ncccc1SC | -2 | · | · | · | · | ·
COc1ccc(Br)cc1C1SCCN1S(C)(=O)=O (centres undefined) | -1 | 1 | 0.5 | -4 | 50 | 3
CCN(Cc1cc2cc(OC)ccc2[nH]c1=O)C(=O)c1ccncc1 | -1 | 0.3 | 0.3 | 2 | 74* | 68*
COc1ccc(CN(Cc2ccccn2)S(=O)(=O)c2ccc(-n3cnnn3)c(OC)c2)cc1 | -1 | 0.1 | 0.1 | -8 | 89* | 92*
O=C1CC(SCCO)C(=O)N1c1ccc(Oc2ccccc2)cc1 (centres undefined) | -2 | 1 | 0.8 | 16 | 24 | 4
COc1ccc2c(c1)CCc1c(C(=O)NCCc3ccc(OC)c(OC)c3)noc1-2 | -2 | 0.5 | 0.7 | 17 | 33 | 54*
COc1cccc(NC(=O)c2cc([N+](=O)[O-])ccc2NCc2cccnc2)c1 | -2 | · | · | · | · | ·
COc1ccc(S(=O)(=O)N2CCN(S(=O)(=O)c3ccc4c(c3)OCCO4)CC2)cc1C | -4 | 0.1 | 0 | -1 | 99* | 87*
Clc1ccc2[nH]c3c(NCC4CCCO4)ncnc3c2c1 (centres undefined) | -4 | 0.2 | 0.3 | -23 | 74* | 81*
CC1=C(C(=O)Nc2ccc(Cl)cc2)C(c2ccncc2)C(C#N)=C(SCC(N)=O)N1 (centres undefined) | -4 | 0.4 | 0.6 | · | 37 | 65*
CCOC(=O)c1ccc(NC(=O)CC2SCCNC2=O)cc1 (centres undefined) | 2 | 1.2 | 1 | 12 | 3 | -20
Cc1ccc(NCCC(=O)c2cccc([N+](=O)[O-])c2)cc1 | -4 | 0.6 | 0.1 | · | 94* | 36
CCC1(C)Cc2c(sc3nn[nH]c(=O)c23)CO1 (centres undefined) | -1 | 0.9 | 0.9 | 1 | 11 | 12
O=C(CCCCCN1C(=O)c2ccccc2C1=O)NCCc1nc2ccccc2[nH]1 | 0 | 0.1 | 0.1 | 11 | 95* | 91*
CCCN(CCC)C(=O)CC(c1ccccc1)c1cc(C)ccc1O (centres undefined) | -4 | 0.5 | 0.7 | 3 | 25 | 53*
Cc1cccc(C)c1NC(=S)NN(Cc1ccccc1)c1ccccc1 | -5 | 0.9 | 0.6 | · | 45 | 10
CCOC(=O)c1ccc(NC(=O)c2ccccc2C)cc1 | 2 | · | · | · | · | ·
CS(=O)(=O)N(Cc1ccccc1)c1ccccc1C(=O)N1CCN(c2ccccc2)CC1 | -3 | 0.3 | 0.1 | 0 | 94* | 72*
O=S(=O)(c1cccc(C(F)(F)F)c1)N1CCN(C(=S)NC2CC2)CC1 | -2 | · | · | · | · | ·
CCOC(=O)c1ccccc1NC(=O)c1cccc2c1C(=O)N(C1CCN(C(=O)OCC)CC1)C2 | -3 | 0 | 0.6 | 13 | 43 | 96*
O=C(NCc1cccnc1)c1ccc(COc2ccc3c(c2)CCC3)o1 | -2 | 0.3 | 0 | -13 | 99* | 67*
CS(=O)(=O)N(Cc1ccccc1)c1ccccc1C(=O)O | 0 | 1.1 | 1.2 | 6 | -18 | -12
Cc1ccccc1OCCn1c(=O)oc2ccccc21 | 0 | 0.3 | 0 | 6 | 99* | 69*
CCn1c(COc2ccc(C)cc2)nnc1SCc1ccc(C#N)cc1 | 4 | 0.8 | 1 | 10 | 3 | 18
